# This excerpt belongs to a sample that is enriched for hits.
# HT1080 IDH1KD tx: toxicity to HT-1080 IDH1 knockdown cells (counter line); HT-1080 IDH1 knockdown viability, ATP luminescence, 48 h; Potency, µM (series often up to 46.1 µM), for inactives: at the highest dose activity, negative = toxicity, most hits filed as cytotoxic; actives 2% (n = 360,000);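 further: potency means the concentration at half of the fitted maximal effect; 0% = DMSO wells and -100% = cell-free medium wells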
#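 Luminescent ATP read-out (CellTiter-Glo, 10 min at room temperature) after 48 h compound exposure at 37 °C gave viability of IDH1-knockdown HT-1080 cells. Activity was normalised to DMSO and cell-free wells, then fitted as concentration-response curves.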
# HT1080NT lethal: kills 2HG-producing HT-1080-NT fibrosarcoma cells | HT-1080-NT fibrosarcoma viability, CellTiter-Glo ATP luminescence, 48 h | actives 1.6% (n = 360,000) | AID 686970 | Potency, µM (highest dose often 46.1 µM), without a hit: at the highest dose activity, negative = less viability, most hits filed as cytotoxic;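 further: NT is the 2HG producing partner of a matched IDH1 knockdown line; potency means the concentration at half of the fitted maximal effect; 0% = DMSO-treated cells and -100% = media-only wells without cells; nearly all actives have a fitted effect of over 55% in size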
#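 HT-1080-NT; 750 cells/well; 5% FBS RPMI; 48 h compound, 37 degrees C; CellTiter-Glo luminescence; curve fitting and curve-class assignment.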
# IL1B secr inh: inhibitors of inflammasome signaling (IL-1 beta secretion); THP-1 LPS/ATP IL-1B secretion, AlphaLISA, 16 h; stronger effect = lower value; activity change, % at 57.5 µM; actives 4.7% (n = 360,000); AID 743279; in the data active means activity change below about -50%; inconclusive means mostly about -30% to -49%
#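 THP-1 cells pretreated 1 hr with compounds (up to 57.5 uM final), then stimulated with LPS (250 ng/mL final) plus ATP (1.25 mM final); secreted IL-1B measured by AlphaLISA after 16 hr, decreased signal indicating inhibition.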
# 12-LOX inh: ALOX12 (human) lipoxygenase inhibition; P18054; purified 12hLO, xylenol orange hydroperoxide absorbance; Potency, µM (doses to about 108 µM), inactives show at the highest dose activity change, negative = inhibition, actives largely listed as inhibitors; actives 1.1% (n = 580,000); AID 1671190; further: potency means the concentration at half of the fitted maximal effect
# Target sequence (P18054 whole entry, looked up): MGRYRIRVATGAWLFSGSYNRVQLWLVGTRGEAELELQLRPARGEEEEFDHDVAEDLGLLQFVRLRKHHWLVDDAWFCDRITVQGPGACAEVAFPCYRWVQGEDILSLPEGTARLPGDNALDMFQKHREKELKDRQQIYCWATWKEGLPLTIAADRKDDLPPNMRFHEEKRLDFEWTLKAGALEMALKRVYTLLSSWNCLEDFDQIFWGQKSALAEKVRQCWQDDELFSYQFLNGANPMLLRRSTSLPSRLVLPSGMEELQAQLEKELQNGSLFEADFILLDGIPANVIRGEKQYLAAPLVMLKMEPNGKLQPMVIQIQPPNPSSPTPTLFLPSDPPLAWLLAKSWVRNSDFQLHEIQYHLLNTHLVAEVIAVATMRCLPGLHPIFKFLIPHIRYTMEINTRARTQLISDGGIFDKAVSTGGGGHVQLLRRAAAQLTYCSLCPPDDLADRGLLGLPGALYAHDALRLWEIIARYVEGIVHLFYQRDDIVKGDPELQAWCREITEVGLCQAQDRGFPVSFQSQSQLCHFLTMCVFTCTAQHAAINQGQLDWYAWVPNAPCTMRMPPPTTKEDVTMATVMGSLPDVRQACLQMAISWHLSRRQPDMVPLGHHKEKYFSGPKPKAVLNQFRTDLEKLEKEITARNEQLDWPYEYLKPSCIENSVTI
#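 Hydroperoxide product was detected by ferrous iron/xylenol orange as the 573 to 405 nm absorbance ratio. Arachidonic acid at 40 uM (final) was turned over for 30 min at room temperature by 150 nM human 12hLO, pH 7.0 Hepes buffer, after 15 min compound preincubation.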
# DT40 TDP1 CPT: DT40-hTDP1 cell growth loss with CPT; chicken DT40 Tdp1-/-;hTDP1 cells + 20 nM CPT, ATP luminescence, 48 h; actives 12% (n = 420,000); Potency, µM (top dose mostly 46.2 µM), for the others: at the highest dose activity change, negative = growth inhibition, hits mostly inhibitors; AID 686979; further: potency means the concentration at half of the fitted maximal effect; nearly all actives have a fitted effect of over 55% in size
#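 Chicken DT40 Tdp1-/- cells complemented with human TDP1, 400 cells/well, exposed to compounds plus 20 nM camptothecin for at least 48 h at 37 C; viability read as ATP content by CellTiter-Glo luminescence.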
# TDP1 cell noCPT: qHTS for Inhibitors of human tyrosyl-DNA phosphodiesterase 1 (TDP1): qHTS in cells in absence of CPT; DT40 Tdp1-/- hTDP1 cells, no CPT, ATP luminescence, 48 h; Potency, µM (series often up to 46.2 µM), for inactives: top-dose activity change, negative = growth inhibition, usual class: inhibitors; actives 15% (n = 420,000); AID 686978, 2013; further: potency means the concentration at half of the fitted maximal effect; nearly all actives have a fitted effect of over 55% in size
#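 Cells were dispensed at 400 per well, compounds added by pin tool, plates incubated ≥48 hr at 37 °C, then CellTiter-Glo added for 30 min at room temperature before luminescence reading. Line: DT40 Tdp1-/- complemented with hTDP1; camptothecin omitted.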
# * = called active by the depositor; ? = inconclusive; / = no result shown; [ ] = remark or other dose. Unless noted, the call rests on the fitted dose curve; in most records, active means well fitted curve in the direction sought with a large enough effect; inconclusive means small, poorly fitted or top-dose-only effect, or another doubt; inactive means no such curve, though single readings can be large; an effect the other way counts as inactive or inconclusive. Unless noted, on the % scale 0 is the no-effect control and ±100 the full control effect.
SMILES,HT1080 IDH1KD tx,HT1080NT lethal,IL1B secr inh,12-LOX inh,DT40 TDP1 CPT,TDP1 cell noCPT
COc1cccc(N2CCN(C(=S)NCc3ccco3)CC2)c1,0%,-5%,10,-18%,1%,-18%
Cc1ccc2c(Sc3ccccc3)c(C(=O)NCc3ccccc3F)[nH]c2c1,/,/,/,-15%,9.2µM*,?
COc1ccc(-c2nc3sc(CCNC(=O)C(=O)Nc4c(C)cccc4C)c(C)n3n2)cc1,/,/,/,-22%,-6%,-13%
CNC(=O)c1cccc(NC(=O)Cc2nc(-c3ccccc3)oc2C)c1,/,/,/,-2%,/,/
Cc1[nH]n(-c2ccccc2)c(=S)c1C=NCCCN=Cc1c(C)[nH]n(-c2ccccc2)c1=S,-13%,-3%,-97*,11µM*,?,-17%
COc1ccc(-n2c(SCC(=O)NCC3CCCO3)nc3c([nH]c4ccccc43)c2=O)cc1 (centres undefined),0%,3%,18,-10%,6%,-7%
C=CCNC(=S)Nc1ccc(Cl)c(Cl)c1,/,/,/,50%,/,/
Cc1ccc(-c2nn(-c3ccccc3)cc2NC(=O)CCl)cc1,7.3µM*,5.2µM*,-100*,?,3.3µM*,2.6µM*
Cc1cccc(Cn2c(CN3CCC(C(=O)NC(C)C)CC3)cc3ccccc32)c1,/,/,/,?,?,23µM*
Oc1ccc(Nc2ncnc3scc(-c4ccccc4)c23)cc1,-12%,-9%,-10,1%,?,8.2µM*
CC(=O)Nc1ccc(-c2csc(Nc3ccccn3)n2)cc1,-2%,1%,-1,-20%,?,-25%
S=C(NCC1CCCO1)N1CCN(c2nc(-c3ccccc3)cs2)CC1 (centres undefined),-29%,-15%,-58*,1%,?,?
Cc1cc2cc(C(c3nnnn3C(C)(C)C)N(Cc3ccco3)CC3CCCO3)c(=O)[nH]c2cc1C (centres undefined),-11%,22%,0,-9%,?,?
Nc1n[nH]c(C2CC2)c1N=Nc1ccc(Cl)cc1,7%,22%,-14,-17%,-3%,-11%
CCOC(=O)c1nnc(-c2ccccc2)nc1Oc1ccc(Cl)cc1,?,?,-71*,?,21µM*,16µM*
COC(=O)CSc1nc2nc(-c3cccs3)cc(C(F)(F)F)c2c(=O)[nH]1,5%,-1%,13,1%,1%,5%
COc1ccc(CCNC(=O)c2cc(C3CC3)on2)cc1OC,5%,10%,5,-28%,-20%,-5%
CCOC(=O)N1CCN(C(=O)C[C@@H]2C[C@@]3(C(=O)OC)CCCCC=C3N(Cc3ccc4c(c3)OCO4)C2=O)CC1,4%,1%,-20,-13%,?,?
COC(=O)[C@@]12CCCCN1[C@H](c1ccc(-c3cc(C(C)=O)cs3)cc1)[C@H]1C(=O)N(C)C(=O)[C@H]12,3%,-8%,6,-6%,5.2µM*,3.7µM*
C=CCNc1cc(C(F)(F)F)nc(-c2ccccn2)n1,0%,8%,-5,-3%,18µM*,?
Cn1c(O)c(N=NC(=O)c2cccc(S(=O)(=O)N3CCCCC3)c2)c2ccccc21,-19%,-22%,-22,-15%,16µM*,?
CCCCn1nnnc1C(c1ccccc1)N1CCN(c2ccc(C)cc2)CC1 (centres undefined),-25%,-21%,-27,0%,?,18µM*
CCn1nc(C)cc1C(=O)Sc1ccc(Cl)cc1Cl,?,?,-62*,0%,3.7µM*,3.7µM*
CC(=O)c1cccc(NS(=O)(=O)c2ccc(N/C=C/C(=O)c3ccc(F)cc3)cc2)c1,?,?,-76*,-19%,12µM*,18µM*
COc1cc([N+](=O)[O-])ccc1NC(=O)CSc1nncn1-c1cccnc1,-2%,0%,10,2%,?,0.52µM*
SMILES,HT1080 IDH1KD tx,HT1080NT lethal,IL1B secr inh,12-LOX inh,DT40 TDP1 CPT,TDP1 cell noCPT
Cn1nnnc1Sc1ncnc2scc(-c3ccc(-c4ccccc4)cc3)c12,/,/,/,-1%,/,/
CN(C)c1ccc(N=Nc2ccccc2C(=O)OCC(=O)N(C)c2ccccc2)cc1,1%,-1%,-3,-1%,21µM*,?
CC[C@@]1(C(=O)OC)N[C@H](CN(C)C(=O)c2ccc(C)cc2)[C@@H]2C(=O)N(Cc3ccccc3)C(=O)[C@@H]21,6%,0%,-8,-13%,-26%,-18%
Cc1ccc(NC(=O)CN2C(=O)S/C(=C/c3ccncc3)C2=O)cc1,-13%,-3%,-5,185%,16µM*,?
CCOC(=O)c1c(C)oc2nc(C)nc(NCC3CCN(Cc4ccc(F)cc4)CC3)c12,/,/,/,-24%,-29%,?
CC(Sc1nc2ccccc2c(=O)n1CCCO)c1nnc(-c2ccccc2)o1 (centres undefined),/,/,/,-3%,/,/
CCCSc1oc(-c2cccs2)nc1S(=O)(=O)c1ccc(C)cc1,/,/,/,6%,18µM*,?
COc1cccc2cc(C(=O)NCc3ccccc3)c(=N)oc12,-14%,-4%,-105*,-25%,21µM*,?
COc1cccc(CNc2ccc3[nH]c(=O)[nH]c3c2)c1OCc1ccccc1F,-3%,-5%,-23,-30%,?,-27%
O=C(Cn1ncc2ccccc2c1=O)NC1CCCCC1,/,/,/,-22%,/,/
CN(C)Cc1c(C(=O)N/N=C/c2cccc3ccccc23)nnn1-c1nonc1N,24%,14%,1,0%,-8%,3%
COc1ccc(OCCC(=O)OCC(=O)Nc2cccc(S(=O)(=O)N3CCCCC3)c2)cc1,?,-11%,-96*,0%,?,?
NS(=O)(=O)c1ccc(N/N=C/c2cccc(Oc3ccccc3)c2)c([N+](=O)[O-])c1,/,/,/,-26%,/,/
CCC(=O)N1CCC(N(C(=O)CC)C2CCOCC2)CC1,/,/,/,33%,/,/
Cc1ccc(Nc2nnc(SCC(=O)c3ccc(O)cc3O)s2)cc1,-18%,-25%,31,45µM*,-29%,?
CCN(CC)c1cc(C)c2cc(NC(=O)c3ccc(Br)o3)ccc2n1,-22%,-15%,-66*,0%,?,?
